These results are taken from PubChem BioAssay AID2284143 (EPA ToxCast).

Activity calls are given as the source filed them. How the source made its calls: active means hit-call score of the fitted dose curve at least 0.9, where 1 is the maximum; inactive means score below 0.9.

For the assay, the target named is human Adenosine Receptor A2A, ADORA2A (gene 135) (UniProt P29274). The experiment in a line: ERF_FR_GPCR_hADORA2A: Eurofins (ERF) G Protein-Coupled Receptor (GPCR) Radioligand Binding LeadHunter Assay for human Adenosine Receptor A2A Agonism, conducted at France lab site. Here is the method: ERF_FR_GPCR_hADORA2A is a biochemical, single-readout assay that uses extracted gene-proteins in a cell-free assay. Measurements were taken 2 hour after chemical dosing in a 96-well plate. See A2A Human Adenosine GPCR Binding (Agonist Radioligand) Assay, Cerep.ERF_FR_GPCR_hADORA2A is an assay component calculated from the ERF_FR_GPCR_hADORA2A assay. It is designed to measure radioligand binding using a type of binding reporter as detected by scintillation counting with radiometry technology.Data from the assay component ERF_FR_GPCR_hADORA2A was analyzed at the assay endpoint, ERF_FR_GPCR_hADORA2A, in the positive analysis fitting direction relative to DMSO as the negative control and baseline of activity. Using a type of binding reporter, gain-of-signal activity can be used to understand changes in binding as they relate to gene ADORA2A. To generalize the intended target to other relatable targets, this assay endpoint is annotated to the gpcr intended target family, where the subfamily is adenosine.
Chain of human Adenosine Receptor A2A, ADORA2A (gene 135) (P29274 whole entry, looked up): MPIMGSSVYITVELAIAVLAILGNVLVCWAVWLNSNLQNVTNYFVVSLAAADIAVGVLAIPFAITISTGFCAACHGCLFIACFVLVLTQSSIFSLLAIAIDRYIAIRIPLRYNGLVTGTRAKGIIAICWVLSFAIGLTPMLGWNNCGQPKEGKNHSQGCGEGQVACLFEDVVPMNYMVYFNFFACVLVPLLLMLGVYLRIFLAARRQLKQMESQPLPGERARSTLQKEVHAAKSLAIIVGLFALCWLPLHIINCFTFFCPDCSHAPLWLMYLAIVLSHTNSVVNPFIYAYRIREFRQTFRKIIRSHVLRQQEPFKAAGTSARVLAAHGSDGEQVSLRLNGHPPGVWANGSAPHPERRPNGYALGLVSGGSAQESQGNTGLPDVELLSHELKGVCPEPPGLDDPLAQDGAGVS
Human cells are incubated for 60 minutes in room temprature, using [3H]CGS 21680 ligand at 6 Kd (nM) with NECA control inhibitor.Test Sample Requirements: Minimum for 1) Screen: 60 ul of 10 mM stock -OR- 1 mg (pre-weighed) for […] uM final testing. 2) Dose Response: 90 ul of 10 mM stock -OR- 1 mg (pre-weighed) for a top concentration at 10 uM.
By AC50 is commonly meant the midpoint of the concentration-response curve, whichever way the signal moves. Consider `O=C(/C=C/c1ccc(O)cc1)CC(=O)/C=C/c1ccc(O)cc1`, for which the AC50 is 421 nM (active).
